Measured values: PubChem BioAssay (EPA / NIEHS)
Calls of active or inactive are those of the source. How the source made its calls: active means hit-call score of the fitted dose curve at least 0.9, where 1 is the maximum; inactive means score below 0.9.

read-out: Tumor necrosis factor (Homo sapiens) (UniProt P01375); experiment: BSK_LPS_TNFa: BioMAP Diversity Plus: LPS Assay for Tumour Necrosis Factor alpha (TNFa) Biomarker Activity (AID 2283085); settings: primary human HUVEC with PBMC; actives raise or lower the signal;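 on AC50: TNFa protein level quantified by ELISA in the co-culture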
Outline: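 HUVEC/PBMC co-culture, LPS-stimulated; 24 h post-dose; TNFa by ELISA; gain or loss of signal fitted bidirectionally vs DMSO baseline.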

Tumor necrosis factor (Homo sapiens), sequence (P01375 whole entry, looked up): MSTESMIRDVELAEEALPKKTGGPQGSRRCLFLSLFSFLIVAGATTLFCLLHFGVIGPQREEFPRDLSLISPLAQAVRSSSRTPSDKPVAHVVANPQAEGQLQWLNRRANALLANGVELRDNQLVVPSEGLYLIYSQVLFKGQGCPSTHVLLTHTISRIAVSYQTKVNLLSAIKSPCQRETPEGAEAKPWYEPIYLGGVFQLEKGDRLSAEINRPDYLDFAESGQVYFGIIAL

Compound	outcome	AC50
O=C(O)C(Cl)(Cl)Cl	inactive	
Oc1cccc2cccnc12	inactive	
CC(=O)OC(c1ccccc1)C(Cl)(Cl)Cl (stereo unspecified)	inactive	
C[C@]12CCC(=O)C[C@@H]1CC[C@@H]1[C@@H]2CC[C@]2(C)[C@@H](O)CC[C@@H]12	inactive	
COP(=S)(OC)Oc1ccc(Sc2ccc(OP(=S)(OC)OC)cc2)cc1	inactive	
C(=NC1CCCCC1)=NC1CCCCC1		35.1 µM (active)
COc1cc(OC)nc(NC(=O)NS(=O)(=O)c2ncccc2C(=O)N(C)C)n1	inactive	
CC12CC1(C)C(=O)N(c1cc(Cl)cc(Cl)c1)C2=O (stereo unspecified)	inactive	
COC(=O)c1sccc1S(=O)(=O)NC(=O)Nc1nc(C)nc(OC)n1	inactive	
C=C(C)C(=O)[O][Sn]([CH2]CCC)([CH2]CCC)[CH2]CCC		0.34 µM (active)
CC(C)(C)c1cc(O)ccc1O		9.38 µM (active)
CC(C)(c1ccccc1)c1ccc(O)c(C(C)(C)c2ccccc2)c1		12.3 µM (active)
CCCCCCCCc1ccc(O)cc1		33.6 µM (active)
O=C(Nc1ccc2[nH]ccc2c1)c1cc2cc(F)ccc2n1Cc1cccc(F)c1		26.5 µM (active)
O=C(OC1CCCCC1)c1ccccc1C(=O)OC1CCCCC1		26.5 µM (active)
C=CC(=O)OCCCCCC(C)C	inactive	
CC(C)(C)CC(C)(C)c1ccc(O)cc1		10 µM (active)

Compound	outcome	AC50
CCNc1nc(NC(C)(C)C)nc(SC)n1	inactive	
CC(=O)[O][Hg][c]1ccccc1		1.62 µM (active)
Nc1cccc2ccccc12	inactive	
ClCC(Cl)CCl	inactive	
CCOP(=S)(OCC)Oc1nc(Cl)c(Cl)cc1Cl	inactive	
CCOP(=S)(OCC)SCSP(=S)(OCC)OCC	inactive	
CCOP(=S)(OCC)SCCS(=O)(=O)CC	inactive	
CCOP(=S)(OCC)Oc1ccc(S(C)=O)cc1 (stereo unspecified)	inactive	
COC[C@H](C)N(C(=O)CCl)c1c(C)csc1C	inactive	
ClC(Cl)=C(Cl)C(Cl)=C(Cl)Cl		30.9 µM (active)
COC(=O)Cc1ccccc1	inactive	
O=[N+]([O-])c1ccc(O)c([N+](=O)[O-])c1	inactive	
Nc1ncc([N+](=O)[O-])s1	inactive	
NC(=S)Nc1ccccc1	inactive	
CCC(C)(C)c1ccc(O)c(C(C)(C)CC)c1		13.1 µM (active)
O=C(O)CCC(F)(C(F)(F)F)C(F)(F)F	inactive	
CCCCC(CC)CO[N+](=O)[O-] (stereo unspecified)	inactive	

read-out: Vascular cell adhesion molecule 1 (VCAM1), VCAM1 (gene 7412); experiment: BSK_LPS_VCAM1: BioMAP Diversity Plus: LPS Assay for Vascular cell adhesion molecule 1 (VCAM1) Biomarker Activity (AID 2283086); settings: primary human HUVEC with PBMC; actives raise or lower the signal
Outline: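 ELISA read-out of VCAM-1 at 24 h post-dosing in an LPS-driven HUVEC/PBMC primary human co-culture; gain or loss of signal fitted bidirectionally against DMSO baseline. Cytotoxicity tracked in parallel cultures by SRB total-protein staining.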

Compound	outcome	AC50
O=C(O)C(Cl)(Cl)Cl	inactive	
Oc1cccc2cccnc12		3.97 µM (active)
CC(=O)OC(c1ccccc1)C(Cl)(Cl)Cl (stereo unspecified)	inactive	
C[C@]12CCC(=O)C[C@@H]1CC[C@@H]1[C@@H]2CC[C@]2(C)[C@@H](O)CC[C@@H]12		29 µM (active)
COP(=S)(OC)Oc1ccc(Sc2ccc(OP(=S)(OC)OC)cc2)cc1	inactive	
C(=NC1CCCCC1)=NC1CCCCC1		30.4 µM (active)
COc1cc(OC)nc(NC(=O)NS(=O)(=O)c2ncccc2C(=O)N(C)C)n1	inactive	
CC12CC1(C)C(=O)N(c1cc(Cl)cc(Cl)c1)C2=O (stereo unspecified)	inactive	
COC(=O)c1sccc1S(=O)(=O)NC(=O)Nc1nc(C)nc(OC)n1	inactive	
C=C(C)C(=O)[O][Sn]([CH2]CCC)([CH2]CCC)[CH2]CCC		0.148 µM (active)
CC(C)(C)c1cc(O)ccc1O		8.15 µM (active)
CC(C)(c1ccccc1)c1ccc(O)c(C(C)(C)c2ccccc2)c1		12.9 µM (active)
CCCCCCCCc1ccc(O)cc1		30.5 µM (active)
O=C(Nc1ccc2[nH]ccc2c1)c1cc2cc(F)ccc2n1Cc1cccc(F)c1		11.9 µM (active)
O=C(OC1CCCCC1)c1ccccc1C(=O)OC1CCCCC1		20.9 µM (active)
C=CC(=O)OCCCCCC(C)C	inactive	
CCNc1nc(NC(C)(C)C)nc(SC)n1	inactive	

Compound	outcome	AC50
CC(=O)[O][Hg][c]1ccccc1		2.4 µM (active)
Nc1cccc2ccccc12	inactive	
ClCC(Cl)CCl	inactive	
CCOP(=S)(OCC)Oc1nc(Cl)c(Cl)cc1Cl		29.2 µM (active)
CCOP(=S)(OCC)SCSP(=S)(OCC)OCC	inactive	
CCOP(=S)(OCC)SCCS(=O)(=O)CC	inactive	
CCOP(=S)(OCC)Oc1ccc(S(C)=O)cc1 (stereo unspecified)	inactive	
COC[C@H](C)N(C(=O)CCl)c1c(C)csc1C	inactive	
ClC(Cl)=C(Cl)C(Cl)=C(Cl)Cl		31.4 µM (active)
COC(=O)Cc1ccccc1	inactive	
O=[N+]([O-])c1ccc(O)c([N+](=O)[O-])c1	inactive	
Nc1ncc([N+](=O)[O-])s1	inactive	
NC(=S)Nc1ccccc1	inactive	
CCC(C)(C)c1ccc(O)c(C(C)(C)CC)c1		25 µM (active)
O=C(O)CCC(F)(C(F)(F)F)C(F)(F)F	inactive	
CCCCC(CC)CO[N+](=O)[O-] (stereo unspecified)	inactive	

read-out: CD38, CD38 (gene 952); experiment: BSK_SAg_CD38: BioMAP Diversity Plus: SAg Assay for CD38 Biomarker Activity (AID 2283087); settings: primary human HUVEC with PBMC; actives raise or lower the signal
Outline: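 Measures CD38 on a human endothelial/PBMC co-culture driven by SEB and TSST-1, 24 h after compound exposure, using ELISA with fluorescence detection; DMSO defines baseline for bidirectional curve fitting.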

Compound	outcome	AC50
O=C(O)C(Cl)(Cl)Cl	inactive	
Oc1cccc2cccnc12	inactive	
CC(=O)OC(c1ccccc1)C(Cl)(Cl)Cl (stereo unspecified)	inactive	
C[C@]12CCC(=O)C[C@@H]1CC[C@@H]1[C@@H]2CC[C@]2(C)[C@@H](O)CC[C@@H]12	inactive	
COP(=S)(OC)Oc1ccc(Sc2ccc(OP(=S)(OC)OC)cc2)cc1		14.5 µM (active)
C(=NC1CCCCC1)=NC1CCCCC1		14.1 µM (active)
COc1cc(OC)nc(NC(=O)NS(=O)(=O)c2ncccc2C(=O)N(C)C)n1	inactive	
CC12CC1(C)C(=O)N(c1cc(Cl)cc(Cl)c1)C2=O (stereo unspecified)	inactive	
COC(=O)c1sccc1S(=O)(=O)NC(=O)Nc1nc(C)nc(OC)n1	inactive	
C=C(C)C(=O)[O][Sn]([CH2]CCC)([CH2]CCC)[CH2]CCC		0.248 µM (active)
CC(C)(C)c1cc(O)ccc1O		8.22 µM (active)
CC(C)(c1ccccc1)c1ccc(O)c(C(C)(C)c2ccccc2)c1		10.5 µM (active)
CCCCCCCCc1ccc(O)cc1		31.2 µM (active)
O=C(Nc1ccc2[nH]ccc2c1)c1cc2cc(F)ccc2n1Cc1cccc(F)c1		10.3 µM (active)
O=C(OC1CCCCC1)c1ccccc1C(=O)OC1CCCCC1		33.3 µM (active)
C=CC(=O)OCCCCCC(C)C	inactive	
CC(C)(C)CC(C)(C)c1ccc(O)cc1		7.91 µM (active)

Compound	outcome	AC50
CCNc1nc(NC(C)(C)C)nc(SC)n1	inactive	
CC(=O)[O][Hg][c]1ccccc1		0.56 µM (active)
Nc1cccc2ccccc12	inactive	
ClCC(Cl)CCl	inactive	
CCOP(=S)(OCC)Oc1nc(Cl)c(Cl)cc1Cl		32.3 µM (active)
CCOP(=S)(OCC)SCSP(=S)(OCC)OCC	inactive	
CCOP(=S)(OCC)SCCS(=O)(=O)CC	inactive	
CCOP(=S)(OCC)Oc1ccc(S(C)=O)cc1 (stereo unspecified)	inactive	
COC[C@H](C)N(C(=O)CCl)c1c(C)csc1C	inactive	
ClC(Cl)=C(Cl)C(Cl)=C(Cl)Cl	inactive	
COC(=O)Cc1ccccc1	inactive	
O=[N+]([O-])c1ccc(O)c([N+](=O)[O-])c1	inactive	
Nc1ncc([N+](=O)[O-])s1	inactive	
NC(=S)Nc1ccccc1	inactive	
CCC(C)(C)c1ccc(O)c(C(C)(C)CC)c1		14.9 µM (active)
O=C(O)CCC(F)(C(F)(F)F)C(F)(F)F	inactive	
CCCCC(CC)CO[N+](=O)[O-] (stereo unspecified)	inactive	
